hcGAS inh = inhibitors of human cGAS. Q8N884. inhibition, % at 12.5 µM. hit rate 0.081% among 290,000. recombinant h-cGAS, ATP depletion, Kinase-Glo luminescence. AID 1259398;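 further: 0% = vehicle reaction and 100% = reaction without DNA for no activity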
Target sequence (Q8N884 whole entry, looked up): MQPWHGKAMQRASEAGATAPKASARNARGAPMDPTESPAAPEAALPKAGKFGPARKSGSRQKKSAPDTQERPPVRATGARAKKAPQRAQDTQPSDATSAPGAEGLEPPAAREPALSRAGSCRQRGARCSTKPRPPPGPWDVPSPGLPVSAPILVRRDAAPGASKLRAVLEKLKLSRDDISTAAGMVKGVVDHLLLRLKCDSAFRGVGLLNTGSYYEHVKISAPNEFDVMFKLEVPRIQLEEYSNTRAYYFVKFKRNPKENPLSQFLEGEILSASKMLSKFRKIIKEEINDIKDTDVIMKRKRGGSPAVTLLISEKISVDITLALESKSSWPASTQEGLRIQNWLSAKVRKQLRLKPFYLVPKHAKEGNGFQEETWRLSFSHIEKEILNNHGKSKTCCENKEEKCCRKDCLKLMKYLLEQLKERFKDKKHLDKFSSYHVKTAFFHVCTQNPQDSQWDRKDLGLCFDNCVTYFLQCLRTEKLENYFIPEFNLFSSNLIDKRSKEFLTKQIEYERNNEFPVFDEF
mcGAS lum = inhibitors of mouse cGAS; Q8C6L5; recombinant cGAS, Kinase-Glo ATP depletion luminescence; inhibition, % at 12.5 µM; hit rate 0.15% among 160,000;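 further: 0% = negative control wells and 100% = reference inhibitor with no enzyme activity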
NPYLR7 agonist = mosquito NPYLR7 agonism. AID 1259423. hit rate 0.15% among 270,000. activation, % at 10 µM. HEK293T NPYLR7/Galpha15, GCaMP6s calcium fluorescence; in the data active means activation above about 40%;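 further: 0% = vehicle and 100% = reference agonist at the receptor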
An asterisk follows results filed as active; nt = no result shown; + = active, no number; ! = not active in a repeat. Compounds with a hit are over-represented: about 0.28% of the library has one in this group of screens. Unless noted, no stated cut-off is given here; in the data, active means inhibition above about 40%; inactive means the rest.

SMILES	hcGAS inh	mcGAS lum	NPYLR7 agonist
CNC(=O)CSc1nc2c(-c3ccccc3)c(C)nn2c(=O)[nH]1	55*	-3	7
CCN(CC)c1ccc2c(-c3ccccc3C(=O)O)c3ccc(=[N+](CC)CC)cc-3oc2c1	-49	-28	44*
CCC(CO)[n+]1c(C)cc(C=C2Sc3ccccc3N2Cc2ccccc2)cc1C (stereo unspecified)	7	nt	150*
COc1ccc2nc(C=Cc3cc(Br)c(O)c(OC)c3)sc2c1	-6	nt	81*
Cc1cc2c(c(-c3cccs3)c1)OC(CN)C2 (stereo unspecified)	-9	nt	0
CC(C)(C)n1ncc2c(=O)[nH]c(N3CCC(C(=O)N4CCCCCC4)CC3)nc21	-4	nt	-1
Cc1cccc(C(=O)NC(C(=O)NC2CC2)C2CCN(C(=O)c3ccc(F)cc3)CC2)c1 (stereo unspecified)	-4	-5	9
CCc1nc(Cl)c2c3c(sc2n1)CN(CC)CC3	-3	nt	4
COc1ccc(C=C2Oc3cc(O)ccc3C2=O)c(OC)c1	-8	nt	34
CCOc1ccc(CC(=O)Oc2coc(CSc3nccc(C)n3)cc2=O)cc1	0	59*	-1
O=C(Oc1cc(OC(=O)c2ccccc2)c2c(c1)O[C@H](c1ccc(OC(=O)c3ccccc3)c(OC(=O)c3ccccc3)c1)[C@@H](OC(=O)c1ccccc1)C2)c1ccccc1	-6	nt	-6
FC(F)(F)c1cc(-c2ccccc2)nc2ncnn12	-4	-7	3
CC(C)(C)OC(=O)N1CCc2[nH]c(=O)c(S(C)(=O)=O)cc2C1	-8	-17	13
O=C(O)CN1C(=O)/C(=C\c2ccc(O)cc2)SC1=S	-5	nt	59*
COc1ccc(C)cc1-n1c(SCC(=O)O)nnc1-c1cc(C)nn1C	44*	-9	8
CC(=O)C1=C(O)C=C2Oc3c(C(C)=O)c(O)c(C)c(O)c3C2(C)C1=O (stereo unspecified)	78*	86*	1
O=C(/C=C/c1ccc(O)cc1)c1ccc(O)cc1O	-10	14	2
CC(=O)Nc1ccc(SCCCC(=O)N2CCN(c3ccccc3F)CC2)nn1	-9	-9	-1
CCN1CCN(c2c(CN(CCC(C)C)C(=O)c3cccc(Cl)c3)c(C)nn2-c2ccccc2)CC1	-5	-4	0
CC(=O)N(CCN(C)C)Cc1csc(COc2cccc(C)c2)n1	-2	-4	0
Cn1nc(NC(=O)Cc2cccs2)c2c1NC(=O)CC2c1ccco1 (stereo unspecified)	7	6	-22
CCC(CC)C(=O)Nc1c(C)n(C)n(-c2ccccc2)c1=O	-5	-5	-1
O=C1NC(=S)SC1=Cc1cc(O)c(O)c(Cl)c1	39	nt	99*
Oc1cc(O)c2c(c1)O[C@H](c1ccc(O)c(O)c1)[C@@H](O)C2	-2	-5	-1
CC1CCCCC1OCCNC(=O)C1(c2ccc(F)cc2)CCC1 (stereo unspecified)	-3	nt	55*
SMILES	hcGAS inh	mcGAS lum	NPYLR7 agonist
CCOC(=O)c1c(NC(=O)CN2CCN(c3nccs3)CC2)sc(C)c1-c1ccc(C)cc1	-3	nt	6
COc1cc(C(=O)C=Cc2cccc(O)c2)ccc1O	1	41*	0
Cn1nc(C(=O)N2CCCC(CCC(=O)NCc3ccc(F)c(F)c3)C2)ccc1=O (stereo unspecified)	-12	nt	0
CC(C)CN(Cc1cccc(OS(=O)(=O)c2cccc(C(F)(F)F)c2)c1)C(=O)Nc1ccc(C(F)(F)F)cc1	-3	-4	15
C=c1c(C#N)c2[nH]c(N)c(C#N)c(C)c-2/c1=C\c1ccc(O)cc1	11	71*	21
CCOC(=O)c1nn(-c2ccc(C)cc2)c(=O)c2c(NC(=O)CCCc3ccccc3)scc12	-1	-3	-12
COc1cc(C=C(C#N)S(=O)(=O)c2cc(Cl)ccc2Cl)cc(OC)c1	2	nt	2
CCOC(=O)Cc1cc(=O)n2[nH]c(-c3ccc(Br)cc3)cc2n1	-3	nt	7
Cc1[nH]c(/C=C2\C(=O)Nc3ccccc32)c(C)c1CCC(=O)O	-1	nt	74*
NC(=S)N/N=c1\oc2ccccc2cc1-c1nc2ccccc2[nH]1	-2	nt	-5
CSc1nnc(C(C)(C)C)c(=O)n1N=Cc1ccc([N+](=O)[O-])cc1	-4	-4	-7
CC(C)(C)C(=O)NCC1CCN(Cc2ccc(-n3cccn3)cc2)C1 (stereo unspecified)	-6	nt	4
C=CC(=O)N1CCN(c2nc3ccccc3nc2C(=O)OCC)CC1	-10	-4	12
Nc1ncc(N=Nc2cccc(C(F)(F)F)c2)s1	-13	nt	4
CCCS(=O)(=O)N1CCN=C1SCc1cc(C)ccc1C	-8	-7	9
O=c1oc2ccc3ccccc3c2cc1-c1nnc(-c2ccccc2)o1	46*	-2	-6
c1ccc(-c2csc(N3CCOCC3)c2-c2ccccc2)cc1	-6	nt	2
Cc1cccc(CN2CCN(c3ccc(Cl)cc3)C(=O)C2C)c1 (stereo unspecified)	-3	74*	-1
O=c1[nH]c(=S)[nH]c2c1C(c1cccc([N+](=O)[O-])c1)c1c([nH]c(=S)[nH]c1=O)O2	30	55*	5
Cc1nn2c(=O)[nH]c(SCC(=O)NCCc3ccccc3)nc2c1-c1ccccc1	6	1	10
O=C1NC(=S)S/C1=C/c1cc(Br)c(O)c(Br)c1	35	43*	24
COc1cccc(C2CN(C(=O)CC(C)(C)C)CC2C(=O)NCc2ccccn2)c1OC (stereo unspecified)	+	nt	5
CCc1noc(C)c1C(=O)Nc1cc(F)ccc1N1CCCCC1	-7	nt	-2
Cc1ncc(CN2CCN(Cc3cccc(F)c3)CC2)n1C	0	nt	12
COC(=O)c1ccc(COC(CN2CCN(C(=O)c3ccc(Cl)cc3)CC2)c2ccc(Cl)cc2)cc1 (stereo unspecified)	-7	-5	nt
SMILES	hcGAS inh	mcGAS lum	NPYLR7 agonist
Cc1ccc(/C=C2\SC(=S)N(C(C(=O)O)C(C)C)C2=O)cc1 (stereo unspecified)	-1	7	-6
CN(c1ccc(CNC(=O)c2nccnc2N)cc1)S(C)(=O)=O	-9	nt	10
Cc1cc(C)nc(SCc2cc(=O)c(OC(=O)Cc3ccc([N+](=O)[O-])cc3)co2)n1	-6	9	-11
CC(=O)N1CCc2c(sc(NC(=O)C(C)(C)C)c2-c2nc3ccccc3s2)C1	5	nt	-2
CCOc1ccc2nc(Nc3nc(C)c(C)c(C)n3)nc(C)c2c1	-4	-5	10
COc1cc(C=C(C#N)S(=O)(=O)c2ccc(F)cc2)cc(Br)c1O	-1	nt	183*
COc1ccc(/C=C2\Oc3c(ccc4c3CN(Cc3ccncc3)CO4)C2=O)cc1OC	-4	-9	83*
COc1cc(C=CC(=O)c2ccc(F)cc2)ccc1OC(F)F	1	nt	-9
CCC(C)NC(=O)CN(C)C(=O)c1csc(Nc2cccc(C(F)(F)F)c2)n1 (stereo unspecified)	-9	-6	nt
CCOc1ccc2cc(-c3nc4ccccc4s3)c(=O)oc2c1	-4	-5	0
CC1c2cccn2CCN1C(=O)Cn1nnnc1N (stereo unspecified)	4	-12	1
COc1cc(C=CC(=O)c2ccc3c(c2)OCCO3)cc(Br)c1O	-10	-6	145*
O=C(O)Cc1cc(I)c(Oc2ccc(O)c(I)c2)c(I)c1	-2	36	0

High-throughput results from PubChem.
